Reference: PubChem BioAssay
Calls of active or inactive are those of the source.

Columns and labels:
[1] = system: Human papillomavirus type 1a protein E7 (residues 44-93); experiment: HPV1a E7 fragment binders on microarrays, primary screen, biochemical, small-molecule microarray, residues 44-93, 635 nm fluorescence (AID 1108); details: small-molecule microarray binding, fluorescence 635 nm; higher = more signal;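 note: E7 fragment applied at 1 µg/mL in TBST for 1 h at 4 C; score combines spot fluorescence with its signal to noise ratio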
[2] = modulators of HCV replicon luciferase signal, primary screen, HCV replication inhibitor project, Huh7 cells, luciferase reporter (AID 1109); details: 48 h, higher = more signal;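 note: huh7 hepatoma cells harbouring a luciferase neomycin HCV replicon reporter; luciferase luminescence as measure of HCV replicon replication; test concentration not given here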
[3] = biological target: Left-right determination factor 2 (Homo sapiens) (UniProt O00292); experiment: LEFTY2 binders on small-molecule microarrays, primary screen, biochemical, small-molecule microarray, 635 nm fluorescence scan (AID 1110); details: LEFTY2 binding, higher = more signal
[4] = biological target: Calmodulin-1 (Homo sapiens) (UniProt P0DP23); experiment: CALM1 binders on microarrays, EGTA buffer, profiling panel, biochemical, small-molecule microarray, Cy5-labelled CALM1 (AID 1111); details: Cy5-CALM1 binding fluorescence, higher = more signal;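 note: labelled calmodulin applied in Tris saline Tween buffer holding calcium plus EGTA and DTT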
[5] = biological target: Calmodulin-1 (Homo sapiens) (UniProt P0DP23); experiment: calcium-bound CALM1 binders on microarrays, profiling panel, artefact control for SMM control-protein annotation, biochemical, small-molecule microarray, Cy5-labelled CALM1, plus calcium (AID 1112); details: Cy5-CALM1 binding fluorescence, higher = more signal;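 note: score merges spot fluorescence with signal to noise from triplicate slides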
[6] = small-molecule microarray binders of probe aWnt5a, primary screen, biochemical, biotinylated probe, 635/667 nm fluorescence (AID 1113); details: higher = more signal;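 note: score merges 667 nm fluorescence intensity with signal-to-noise per printed feature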
[7] = small-molecule microarray binders of probe aShh, primary screen, biochemical, biotinylated probe, 635/667 nm fluorescence (AID 1114); details: higher = more signal;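 note: probe is biotin-labelled aShh protein from a stem cell growth factor screen; measures binding of labelled protein to compounds printed on the slide; score merges feature fluorescence at 667 nm with signal-to-noise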
[8] = small-molecule microarray binders of probe aNog, primary screen, biochemical, biotinylated probe, 635/667 nm fluorescence (AID 1115); details: higher = more signal;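 note: probe is biotinylated aNog protein used at 0.15 µg/mL for 1 h at 4 C; z-score combines 667 nm fluorescence of each spot with its signal to noise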
[9] = biological target: Torsin-1A-interacting protein 1 (Homo sapiens) (UniProt Q5JTV8); experiment: LAP1 binders from COS7 cell lysate, primary screen, small-molecule microarray, 635/667 nm fluorescence (AID 1116); details: COS7-hLAP1 lysate binding, 635 nm fluorescence, higher = more signal
[10] = biological target: Alpha-bungarotoxin (Bungarus multicinctus) (UniProt P60615); experiment: alpha-bungarotoxin binders on microarray, profiling panel, artefact control for SMM control protein annotation, biochemical, small-molecule microarray, Alexa647 label, 635/667 nm fluorescence (AID 1117); details: alpha-BTX-A647 binding fluorescence, higher = more signal
Albumin (Bos taurus) = Albumin (Bos taurus) (UniProt P02769); experiment: bovine serum albumin binders on microarray, profiling panel, artefact control for SMM control protein annotation, biochemical, small-molecule microarray, Alexa647 label, 635/667 nm fluorescence (AID 1118); details: BSA-A647 binding, fluorescence 635 nm, higher = more signal;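 note: score merges 667 nm emission intensity and signal-to-noise per printed compound spot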
[11] = small-molecule microarray binders of probe aXIP, primary screen, biochemical, NeuroSMM set, 635/667 nm fluorescence (AID 1119); details: higher = more signal, called active from +8 up or from −8 down;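 note: probe is the protein aXip251-270 applied at 1 µg/mL to compound-printed slides; binding of probe to printed compounds measured as 667 nm fluorescence plus signal to noise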
[12] = small-molecule binders of probe aNOTCH3, primary screen, biochemical, small-molecule microarray, 635/667 nm fluorescence (AID 1120); details: higher = more signal;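 note: probe is a biotin-tagged antibody raised against NOTCH3 rather than NOTCH3 protein; score merges spot fluorescence near 667 nm with spot signal to noise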
[13] = small-molecule binders of probe aNOTCH2, primary screen, biochemical, small-molecule microarray, 635/667 nm fluorescence (AID 1121); details: higher = more signal;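 note: score merges feature fluorescence read at 667 nm with its signal to noise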
[14] = biological target: Carbonic anhydrase 2 (Homo sapiens) (UniProt P00918); experiment: CAII small-molecule binders, profiling panel, biochemical, small-molecule microarray, Alexa647-labelled CAII (AID 1122); details: CAII-A647 binding fluorescence, higher = more signal
[15] = COS7 lysate on small-molecule microarray, probe aHis, 635 nm (AID 1123); details: COS7 cell lysate, fluorescence, higher = more signal;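 note: z-score combines 667nm fluorescence intensity with signal-to-noise per printed compound spot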
[16] = compound binding in COS7 lysate, probe aLAP1, primary screen, cell lysate, small-molecule microarray (AID 1124); details: probe aLAP1, fluorescence, higher = more signal;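 note: lysate comes from COS7 cells expressing LAP1 and is applied at 0.3 µg/mL; score merges spot fluorescence near 667 nm with signal-to-noise over triplicate slides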
Sam68 (KHDRBS1) = experiment: Sam68 small-molecule binders, primary screen, biochemical, small-molecule microarray, 635 nm fluorescence (AID 1125); details: small-molecule microarray binding, higher = more signal;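 note: score merges 667 nm channel intensity with signal to noise over triplicate slides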
[17] = system: Chordin-like protein 2 (CHRDL2); experiment: CHRDL2 small-molecule binders, primary screen, biochemical, small-molecule microarray, 635 nm fluorescence (AID 1126); details: small-molecule microarray binding, fluorescence 635 nm; higher = more signal;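 note: printed compound slides probed with Chrdl2 protein at 4 µg/mL for 1 h at 4 C; score merges 667 nm emission intensity with signal to noise over three replicate slides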
[18] = biological target: Concanavalin-A (Canavalia ensiformis) (UniProt P02866); experiment: ConA small-molecule binders, primary screen, artefact control for SMM control protein annotation, biochemical, small-molecule microarray, Alexa647 label, 635 nm (AID 1127); details: ConA-A647 binding fluorescence, higher = more signal;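 note: z combines 667 nm emission intensity with signal-to-noise across three replicate slides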
Chain of Concanavalin-A (Canavalia ensiformis) (P02866 whole entry, looked up): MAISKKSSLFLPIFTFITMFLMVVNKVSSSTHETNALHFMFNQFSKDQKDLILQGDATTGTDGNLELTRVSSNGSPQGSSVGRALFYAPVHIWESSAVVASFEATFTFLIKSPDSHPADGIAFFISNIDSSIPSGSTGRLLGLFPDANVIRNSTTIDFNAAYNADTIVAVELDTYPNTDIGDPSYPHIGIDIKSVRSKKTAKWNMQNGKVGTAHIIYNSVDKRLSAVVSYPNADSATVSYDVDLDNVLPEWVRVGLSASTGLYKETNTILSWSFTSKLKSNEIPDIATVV

Chain of Left-right determination factor 2 (Homo sapiens) (O00292 whole entry, looked up): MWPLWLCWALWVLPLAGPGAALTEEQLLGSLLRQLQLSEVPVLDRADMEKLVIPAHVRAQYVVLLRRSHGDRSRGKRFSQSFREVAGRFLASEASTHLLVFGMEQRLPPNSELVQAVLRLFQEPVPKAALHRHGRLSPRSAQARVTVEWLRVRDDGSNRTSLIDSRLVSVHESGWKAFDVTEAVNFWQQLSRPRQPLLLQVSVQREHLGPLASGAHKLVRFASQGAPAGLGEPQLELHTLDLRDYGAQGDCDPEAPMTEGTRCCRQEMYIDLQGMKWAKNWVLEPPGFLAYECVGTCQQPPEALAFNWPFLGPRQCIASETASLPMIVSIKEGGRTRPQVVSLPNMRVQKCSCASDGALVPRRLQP
Chain of Albumin (Bos taurus) (P02769 whole entry, looked up): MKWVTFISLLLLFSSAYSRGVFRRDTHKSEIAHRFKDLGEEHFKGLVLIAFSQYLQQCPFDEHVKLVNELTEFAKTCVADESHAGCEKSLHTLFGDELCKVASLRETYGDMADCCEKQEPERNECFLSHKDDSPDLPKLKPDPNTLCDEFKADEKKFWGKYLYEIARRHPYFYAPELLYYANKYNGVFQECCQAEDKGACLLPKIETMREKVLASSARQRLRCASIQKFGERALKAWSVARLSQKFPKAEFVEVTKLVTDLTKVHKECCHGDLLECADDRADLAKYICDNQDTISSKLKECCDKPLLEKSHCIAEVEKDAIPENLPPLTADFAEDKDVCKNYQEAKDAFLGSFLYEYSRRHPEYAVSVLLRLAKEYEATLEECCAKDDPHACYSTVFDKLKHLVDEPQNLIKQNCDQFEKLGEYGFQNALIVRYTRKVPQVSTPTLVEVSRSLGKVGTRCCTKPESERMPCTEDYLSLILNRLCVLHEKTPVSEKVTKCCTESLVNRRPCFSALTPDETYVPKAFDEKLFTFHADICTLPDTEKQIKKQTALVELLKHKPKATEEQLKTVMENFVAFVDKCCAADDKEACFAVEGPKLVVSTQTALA
Chain of Alpha-bungarotoxin (Bungarus multicinctus) (P60615 whole entry, looked up): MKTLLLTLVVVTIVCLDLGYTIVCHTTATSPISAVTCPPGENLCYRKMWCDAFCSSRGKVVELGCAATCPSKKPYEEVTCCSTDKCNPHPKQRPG
Chain of Torsin-1A-interacting protein 1 (Homo sapiens) (Q5JTV8 whole entry, looked up): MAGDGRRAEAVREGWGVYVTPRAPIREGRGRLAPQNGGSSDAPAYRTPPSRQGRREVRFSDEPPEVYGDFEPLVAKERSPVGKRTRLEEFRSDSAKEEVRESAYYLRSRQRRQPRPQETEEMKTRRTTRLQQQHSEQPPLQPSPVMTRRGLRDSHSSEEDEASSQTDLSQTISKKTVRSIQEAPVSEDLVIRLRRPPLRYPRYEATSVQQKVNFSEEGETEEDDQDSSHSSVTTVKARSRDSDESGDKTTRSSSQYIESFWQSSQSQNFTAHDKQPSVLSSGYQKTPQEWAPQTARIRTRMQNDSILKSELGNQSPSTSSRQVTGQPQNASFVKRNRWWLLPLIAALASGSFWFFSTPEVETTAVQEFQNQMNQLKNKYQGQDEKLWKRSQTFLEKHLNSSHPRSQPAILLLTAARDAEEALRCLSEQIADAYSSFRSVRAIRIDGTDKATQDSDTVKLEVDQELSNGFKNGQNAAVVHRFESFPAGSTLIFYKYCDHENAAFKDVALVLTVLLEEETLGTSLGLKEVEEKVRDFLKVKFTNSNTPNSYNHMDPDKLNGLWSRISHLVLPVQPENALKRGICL

| Compound | composite z-score [1] | z-score [2] | composite z-score [3] | composite z-score [4] | composite z-score [5] | composite z-score [6] | composite z-score [7] | composite z-score [8] | composite z-score [9] | composite z-score [10] | composite z-score (Albumin (Bos taurus)) | composite Z-score [11] | composite z-score [12] | composite z-score [13] | composite z-score [14] | composite z-score [15] | composite z-score [16] | composite z-score (Sam68 (KHDRBS1)) | composite z-score [17] | composite z-score [18] |
| --- | --- | --- | --- | --- | --- | --- | --- | --- | --- | --- | --- | --- | --- | --- | --- | --- | --- | --- | --- | --- |
| NCCCC[C@@H]1NC(=O)[C@H]2C[C@@H](C(=O)NCc3ccc(F)cc3)[C@@H](c3ccc(O)cc3)N2C1=O | 1.18 | -0.0038 | 0.567 | 1.17 | 0.428 | -0.0161 | 0.452 | -0.171 | 2.33 | 1.26 | -0.135 | 0.744 (inactive) | 0.125 | -0.0531 | 0.738 | 2.18 | 0.313 | 1.19 | 0.521 | 1.13 |
| COc1ccc([Si](C)(C)[C@H]2[C@H](CCO)O[C@@]3(C(=O)N(Cc4ccc(N5CCOC5=O)cc4)c4ccccc43)[C@@H]2C)cc1 | 1.11 | -3.71 | -0.284 | 0.854 | 0.455 | -0.12 | 0.151 | 0 | 0.248 | 0.93 | 0.243 | -0.392 (inactive) | -0.0697 | -0.1 | 0.417 | 1.5 | 0.171 | 0.968 | -0.07 | 1.11 |
| COC(=O)[C@@]1(CCS(=O)(=O)c2ccccc2)N=C(c2ccc(OCCCO)cc2)O[C@H]1c1ccccc1N=[N+]=[N-] | 1.38 | -1.83 | 0.406 | 1.29 | 0.383 | -0.0455 | -0.0904 | 0.424 | 0.861 | 2.23 | 0.827 | -0.0127 (inactive) | 0.0237 | 0.0196 | 0.356 | 2.92 | 0.406 | 1.3 | 0.889 | 1.11 |
| C=CCC(OC(C)=O)[C@@H]1[C@@H](N(Cc2cc3ccccc3o2)C(=O)c2cccc3ccccc23)c2cc(OCCCO)ccc2N1C(=O)c1ccc2ccccc2c1 (stereo not given in full) | -0.0617 | -0.0143 | -0.338 | -0.0758 | 0.63 | 0.0047 | -0.138 | -0.12 | 0.414 | 0.0671 | 0.163 | -0.73 (inactive) | -0.0647 | -0.0906 | 0.229 | 0.542 | -0.177 | -0.0368 | 0.556 | -0.259 |
| C=CCNC(=O)[C@H]1[C@@H]2C(=O)O[C@@H](c3ccccc3)[C@@H](c3ccccc3)N2[C@@H](c2ccc(O)cc2)[C@]12C(=O)Nc1ccc(C#CC3=CCCCC3)cc12 | 1.32 | -1.83 | 0.71 | 0.887 | 0.571 | 0.163 | 0.951 | 0.587 | 1.11 | 0.491 | 0.135 | -0.121 (inactive) | -0.119 | 0.23 | 0.416 | 1.52 | 0.573 | 1.11 | 0.62 | 1.12 |
| COCCOC(=O)N1C(=O)[C@@]2(c3cc(C#CCNC(N)=O)ccc31)[C@H](C(=O)NC[C@H](O)c1ccccc1)[C@H]1C(=O)O[C@H](c3ccccc3)[C@H](c3ccccc3)N1[C@@H]2c1ccc(OCCO)cc1 | 1.11 | 0.724 | 0.319 | 0.565 | 0.442 | -0.0459 | 0.13 | 1.09 | 1.47 | 0.41 | 0.472 | -0.102 (inactive) | 0.0018 | -0.2 | 0.355 | 0.245 | 0.666 | 1.26 | 0.285 | 1.02 |
| O=C1N(Cc2ccccc2)c2ccccc2[C@H]2OC(c3ccc(OCCCO)cc3)=N[C@@]12Cc1ccccc1 | 1.03 | -2.48 | -0.116 | 0.244 | -0.0364 | 0.067 | 1.06 | 0.798 | 0.498 | 1.81 | -0.465 | 1.19 (inactive) | 0.0271 | -0.131 | 0.606 | 2.42 | 1.1 | 1.3 | 0.41 | 1.06 |
| COCC(=C=CC[C@@H](O)c1cccc(OCCO)c1)C[C@@H](O)COCc1ccccc1 | 0.276 | -0.81 | -0.0586 | 1.8 | 1.35 | 0.284 | 0.0633 | -0.215 | 3.66 | 0.116 | 0.809 | -1.85 (inactive) | 0.381 | 0.121 | 0.552 | 3.68 | 0.684 | 0.92 | -0.69 | 0.132 |
| C=C(COC)/C(=C/C[C@@H](OC(C)=O)c1ccccc1OCCO)c1cc(C(=O)OC)ccc1OC | 1.3 | -2.3 | -0.145 | -0.249 | -0.808 | -0.1 | 0.0469 | 0.0502 | 1.46 | 0.324 | 0.27 | 1.02 (inactive) | 0.213 | -0.122 | 0.388 | 0.283 | 0.0845 | 0.844 | -0.183 | 0.369 |
| CC(=O)NCCCC[C@@H]1NC(=O)[C@H]2C[C@@H](C(=O)NCCCCCC[N+](C)(C)C)[C@@H](c3ccc(O)cc3)N2C1=O | 1.4 | 1.38 | 0.62 | -0.183 | -0.906 | -0.107 | -0.153 | 0.762 | 0.611 | 0.472 | 0.596 | 0.285 (inactive) | -0.0057 | -0.0556 | 0.676 | 2.2 | 0.527 | 1.17 | 1.4 | 0.682 |
| COC(=O)C1=CC(CCCO)=CC(c2ccc(CN3CCCC3)cc2)N(Cc2sc3ccccc3c2Cl)C=C1C(=O)OC (stereo not given) | 1.34 | -0.574 | 1.17 | 2.96 | 1.22 | 0.0625 | 0.661 | 2.08 | 3.75 | 3.77 | 1.05 | 3.3 (inactive) | 0.734 | 0.157 | 0.788 | 2.95 | 0.926 | 1.3 | 0.153 | 1.21 |
